Bioassay records: PubChem, National Center for Advancing Translational Sciences (NCATS)
NS1 inh: blocks influenza NS1 protein function | Potency, µM (series often up to 46.1 µM), for inactives: at the top dose activity, positive = more growth | hit rate 0.4% among 270,000; calls by dose curve; also: potency is read from the fitted curve at half-maximal effect; actives are rising curves; nearly all actives have a fitted effect of over 50% in size
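Compounds were scored for reversing the slow growth caused by influenza A NS1 in S. cerevisiae, measured by optical density at 600 nm. Assay medium contained 2% galactose at pH 6.0; NS1-free yeast of the same strain were the positive control.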
Shiga toxin inh: Shiga toxin inhibition; inhibition, % at 38.7 µM; AID 2315; hit rate 9.2% among 290,000; Vero cells, Shiga toxin protein synthesis inhibition reporter; in the data active = inhibition mostly above about 28%, no sharp cut-off; inactive = mostly below about 43%; also: 0% is about no effect
Pf growth 48h: inhibits P. falciparum growth in the first generation, 48 h; P. falciparum luciferase growth in erythrocytes, 48 h; Potency, µM (highest dose often 28.7 µM), for the others: at the highest dose activity change, negative = inhibition, usual class: inhibitors; hit rate 5.9% among 310,000; also: potency is read from the fitted curve at half-maximal effect; % is scaled to controls: 0 for no effect and ±100 for the full control effect
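A one-generation exposure of luciferase-tagged malaria parasites in RPMI 1640/Albumax erythrocyte culture, 37 C and 5% CO2. Inhibition is inferred from decreased luminescence after adding detection reagent.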
Cycloheximide cs: affects cycloheximide protein synthesis inhibition readout, counter-screen | hit rate 12% among 300,000 | cell reporter, cycloheximide protein synthesis inhibition counterscreen | max response, % | AID 2314; in the data active = max response mostly above about 13%, no sharp cut-off; inactive = mostly below about 14%; also: read at 38.3 µM for the half of the compounds with a filed dose; 0% is about no effect
Pf growth 96h: P. falciparum growth inhibition at 96 hours | P. falciparum luciferase reporter growth, 96 h | Potency, µM (series often up to 28.7 µM), for the others: at the highest dose activity change, negative = inhibition, actives largely listed as inhibitors | hit rate 6.9% among 320,000 | AID 504834; also: potency is read from the fitted curve at half-maximal effect; % is scaled to controls: 0 for no effect and ±100 for the full control effect
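Erythrocytes infected with luciferase-expressing P. falciparum were dispensed at 2% hematocrit and 0.05% parasitemia (final), then incubated with compounds 96 hours at 37 C in 5% CO2. Luminescence after detection reagent addition reported growth.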
Starred values were filed as active, the others as inactive; i = inactive; ? = inconclusive; / = no result given; + = active, no number; ! = not confirmed by another sample. Shown are actives, neighbours in structure and some others; about 21% of the full set was active somewhere. Unless noted, calls follow the shape of the dose curve; as a rule, active = well fitted inhibition curve with a large enough effect; inconclusive = small, poorly fitted or top-dose-only effect, or another doubt; inactive = no such curve, though single readings can be large or run the other way.

SMILES | NS1 inh | Shiga toxin inh | Pf growth 48h | Cycloheximide cs | Pf growth 96h
C=C1c2cccc(C(F)(F)F)c2O[C@H](C(=O)OCC)C1OC (mixture of isomers) | / | i | / | -0.3 | /
O=c1[nH]c2ccccc2n1CCCN1CCC(n2c(=O)[nH]c3cc(Cl)ccc32)CC1 | -0.2% | 13.0 | 10.7µM* | 4.0 | 4.78µM*
O=C1CN(CC(=O)Nc2cccc(Cl)c2Cl)c2ccccc2N1 | / | 2.1 | -9.5% | 7.0 | -1.1%
Cc1[nH]c2ccccc2c1C(=O)COC(=O)C1CC(=O)N(Cc2ccco2)C1 (configuration not stated) | ? | -2.4 | 21.2% | -4.2 | 15.8%
O=C(N/N=C/c1c(F)c(F)c(F)c(F)c1F)c1ccc(Cn2cc(Br)cn2)o1 | -1.6% | -4.3 | -19.0% | -1.2 | ?
Cc1csc(NC(=O)CSc2ccc(-c3ccccn3)nn2)n1 | / | 71.2 | -16.8% | 15.1 | ?
CC12CCC(=O)N1C(C(=O)NCc1ccccc1F)CS2 (configuration not stated) | / | / | 15.5% | / | 48.5%
Cc1nn(-c2nc3ccccc3s2)c(N)c1Sc1ccc(F)cc1 | -2.8% | 48.5* | 98.5% | 20.3* | ?
CCN(CC)S(=O)(=O)c1ccc(N2CCOCC2)c(NC(=O)c2cc([N+](=O)[O-])ccc2Cl)c1 | -0.1% | -12.0 | ? | -1.6 | 3.4%
Cc1ccc(/C(N)=N/OC(=O)c2cccc(Cn3cc(C(F)(F)F)ccc3=O)c2)cc1 | 4.8% | 11.8 | ? | 2.6 | ?
CCN(CC)CCn1c2c(c(SCC(=O)Nc3cc(C)on3)nc1=O)CCCC2 | / | / | ? | / | -10.2%
Cc1cc(C)cc(NC(=O)N2CCCC2C(=O)Nc2ccc(-n3cnnn3)cc2)c1 (configuration not stated) | -9.0% | 2.6 | / | -2.8 | -7.7%
CCN1CCN(C(=O)CSc2nc3c(c(=O)n(C)c(=O)n3C)n2C)CC1 | 4.2% | -14.6 | 39.8% | -9.1 | 7.5%
Fc1ccc(OCc2nnc(SCCN3CCOCC3)o2)cc1 | -2.0% | -12.2 | 1.5% | 12.2 | i
COCCN1C(=O)c2cc(C(=O)Nc3ccc(C)c(F)c3)ccc2C1Nc1ccc(C)c(F)c1 (configuration not stated) | 22.5% | 94.1* | ? | 32.2* | ?
CCOc1cc(/C=N/N=C2/NC(=O)C(CC(=O)O)S2)ccc1OCc1ccccc1Cl (configuration not stated) | 13.7% | 1.9 | ? | -4.1 | 2.0%
CN(CC1CCN(CCc2cccc(C(F)(F)F)c2)CC1)C(=O)c1ccc(F)cc1 | 3.0% | -5.3 | -14.1% | -2.9 | 13.1µM*
COc1cc([N+](=O)[O-])ccc1NC(=O)CCCOc1cccc(C)c1C | -2.9% | -9.4 | 7.8% | 5.7 | 2.94µM*
Clc1cccc(N2CCNCC2)c1 | 10.7% | / | ? | / | 13.5µM*!
CSc1ccccc1OCc1cc(C(=O)NCCC2CCCCO2)no1 (configuration not stated) | 5.5% | 45.5* | -7.1% | 32.6* | ?
CC(C)(C)C(=O)/C(=C/c1ccncc1)n1cncn1 | -6.7% | -6.2 | 7.38µM* | 5.6 | -23.6%
O=C(Nc1cccc(Br)c1)c1ccc(Cl)c(S(=O)(=O)N2CCOCC2)c1 | -3.9% | 35.4 | 6.57µM* | 21.3* | -2.9%
Cc1cccc2cc(CN(Cc3ccco3)C(=O)Nc3cccc(C#N)c3)c(Cl)nc12 | 25.7% | 4.6 | 9.28µM* | -2.0 | 13.1µM*
O=C1/C(=C/c2ccc([N+](=O)[O-])cc2)C=C(c2ccccc2)N1c1ccccc1 | 18.9% | -5.3 | 9.3% | -2.9 | ?
O=C(NCc1ccccc1)c1ccc(Br)cc1Br | 3.0% | + | 6.1% | 22.6* | 45.2%
SMILES | NS1 inh | Shiga toxin inh | Pf growth 48h | Cycloheximide cs | Pf growth 96h
O=C(NC(=S)Nc1ccc2nc[nH]c2c1)c1ccccc1 | 1.3% | 50.5* | 103.0% | 22.1* | 147.3%
COc1ccc(OC(=O)CCc2c[nH]c3ccccc23)cc1 | / | -2.4 | -15.1% | -1.9 | ?
Cc1oc(C(=O)O)cc1CSc1nnc(-c2ccccc2)n1C | 8.7% | -5.2 | 6.7% | -2.5 | ?
CCc1ccc(OCC2c3cc(OC)c(OC)cc3CCN2C(=S)NCCOC)cc1 (configuration not stated) | 4.5% | -13.7 | ? | -2.0 | 10.4µM*
COc1cc(-c2nn3c(Cc4ccccc4)nnc3s2)cc(OC)c1OC | -37.8% | -5.8 | 10.4µM* | -0.8 | 43.2%
Cc1ccc(C(=O)OCc2cc3ccccc3[nH]c2=O)cc1 | ? | -2.8 | ? | -2.7 | ?
COc1ccc(N(CC(=O)N/N=C(\C)c2ccccc2)S(=O)(=O)c2ccccc2)cc1 | 3.3% | -9.5 | 15.4% | -6.3 | -24.5%
COc1ccc(NC(=O)c2c(C)nn(-c3ccccc3)c2Cl)cc1 | -12.9% | / | ? | 15.7* | 198.8%
O=C(N/N=C/c1cccs1)c1c[nH]c2ccccc12 | -11.1% | 80.6* | 82.2% | 62.3* | 16.0%
O=C(Cc1cccs1)NCc1ccccc1Br | -5.6% | 62.8* | 102.8% | 36.5* | ?
COc1cccc(NC(=O)COC(=O)C2C3CC4OC(=O)C2C4C3)c1 (configuration not stated) | 4.2% | 28.7 | 6.5% | 20.9* | 7.2%
Fc1ccc(C2CC(c3ccc(F)cc3)n3ncnc3N2)cc1 (configuration not stated) | -10.1% | -12.6 | ? | 10.3 | -25.4%
O=C(C1CCCO1)N1CCN(C(=S)Nc2ccccc2F)CC1 (configuration not stated) | 15.3% | 13.1 | 2.3% | -2.3 | 12.9%
OCC1(CC2CCCCO2)CCN(C/C=C/c2ccccc2)CC1 (configuration not stated) | 5.8% | 5.7 | 5.22µM* | -1.7 | -14.8%
COc1ccc(-c2cc(C)no2)cc1S(=O)(=O)NCc1cccc(C)c1 | -16.1% | -3.4 | ? | -1.7 | -25.1%
CCCCN1CNC(=S)N(Cc2ccccc2)C1 | 5.4% | -15.6 | 9.2% | -1.0 | 9.28µM*
CC(C)[C@H](NC(=O)C1CCN(C(=O)[C@@H]2CCCN2)CC1)C(=O)NCc1ccc(F)cc1 | 4.6% | -7.9 | 29.8% | -0.9 | 0.7%
COc1ccc(C)cc1N(CC(=O)NCCSCc1cccc(Cl)c1)S(C)(=O)=O | -8.7% | / | 0.0% | 4.3 | 11.7µM*
Nc1c(C(=O)C2CC2)sc2nc3c(cc12)CCC3 | -3.3% | 65.7* | 123.5% | 42.7* | -2.0%
CCc1ccc(C(=O)c2c(N)c(-c3nc(-c4ccc5c(c4)OCO5)cs3)c3ccccn23)cc1 | / | 38.7 | / | 18.4 | /
COCCN1C(=O)c2cc(C(=O)Nc3cccc(F)c3)ccc2C1Nc1cccc(F)c1 (configuration not stated) | 0.1% | -12.2 | -14.7% | -4.1 | ?
CCOCCCn1c(=S)[nH]c2cc(C(=O)N3CCN(C)CC3)ccc2c1=O | 11.4% | -14.4 | -1.3% | -5.2 | /
